# Assay results from the supplement of paper PMC7765376.
# Over roughly 1,500 compounds, “Excess HSA synergy score (sum over dose matrix of excess over highest single agent)” has its median near 43; the lowest 2% begin near -900. The full list was thinned out, with the lowest values kept by preference.
# Tested on: PEO-1
# Test: Excess HSA synergy score (sum over dose matrix of excess over highest single agent) (score (summed % response)); higher = less synergy / more antagonism (negative = synergy)
# Conditions: 72 h, read-out: viability/apoptosis luminescence (CellTiter-Glo or Caspase3-Glo / not stated per table)
# [1] = matrix design: 6x6, 5-fold dilutions (primary screen)
# [2] = matrix design: 10x10, 9-step dilutions (confirmatory)
Compound,Excess HSA synergy score [1],Excess HSA synergy score [2]
Nc1nc(=O)n([C@H]2C[C@H](O)[C@@H](CO)O2)cc1F + CC[C@H](NC(=O)[C@H](C)NC)C(=O)N1C[C@@H](O)C[C@H]1Cc1c(-c2[nH]c3cc(F)ccc3c2C[C@@H]2C[C@H](O)CN2C(=O)[C@H](CC)NC(=O)[C@H](C)NC)[nH]c2cc(F)ccc12 [Birinapant],-352,
Nc1ncnc2c1ncn2[C@@H]1O[C@H](CO)[C@@H](O)[C@H]1O [Adenosine] + CC[C@H](NC(=O)[C@H](C)NC)C(=O)N1C[C@@H](O)C[C@H]1Cc1c(-c2[nH]c3cc(F)ccc3c2C[C@@H]2C[C@H](O)CN2C(=O)[C@H](CC)NC(=O)[C@H](C)NC)[nH]c2cc(F)ccc12 [Birinapant],270,
CCC(=O)NCC[C@@H]1CCc2ccc3c(c21)CCO3 [Ramelteon] + CC[C@H](NC(=O)[C@H](C)NC)C(=O)N1C[C@@H](O)C[C@H]1Cc1c(-c2[nH]c3cc(F)ccc3c2C[C@@H]2C[C@H](O)CN2C(=O)[C@H](CC)NC(=O)[C@H](C)NC)[nH]c2cc(F)ccc12 [Birinapant],10.8,
COc1ccnc2[nH]cc(C(=O)C(=O)N3CCN(C(=O)c4ccccc4)C[C@H]3C)c12 + CC[C@H](NC(=O)[C@H](C)NC)C(=O)N1C[C@@H](O)C[C@H]1Cc1c(-c2[nH]c3cc(F)ccc3c2C[C@@H]2C[C@H](O)CN2C(=O)[C@H](CC)NC(=O)[C@H](C)NC)[nH]c2cc(F)ccc12 [Birinapant],263,
Nc1nc(F)nc2c1ncn2[C@@H]1O[C@H](CO)[C@@H](O)[C@H]1O [2-Fluoroadenosine] + CC[C@H](NC(=O)[C@H](C)NC)C(=O)N1C[C@@H](O)C[C@H]1Cc1c(-c2[nH]c3cc(F)ccc3c2C[C@@H]2C[C@H](O)CN2C(=O)[C@H](CC)NC(=O)[C@H](C)NC)[nH]c2cc(F)ccc12 [Birinapant],41.5,
CSc1cccc(Nc2ncc3cc(-c4c(Cl)cccc4Cl)c(=O)n(C)c3n2)c1 + CC[C@H](NC(=O)[C@H](C)NC)C(=O)N1C[C@@H](O)C[C@H]1Cc1c(-c2[nH]c3cc(F)ccc3c2C[C@@H]2C[C@H](O)CN2C(=O)[C@H](CC)NC(=O)[C@H](C)NC)[nH]c2cc(F)ccc12 [Birinapant],-134,
N[C@@H](CSC(c1ccccc1)(c1ccccc1)c1ccccc1)C(=O)O [S-Trityl-L-cysteine] + CC[C@H](NC(=O)[C@H](C)NC)C(=O)N1C[C@@H](O)C[C@H]1Cc1c(-c2[nH]c3cc(F)ccc3c2C[C@@H]2C[C@H](O)CN2C(=O)[C@H](CC)NC(=O)[C@H](C)NC)[nH]c2cc(F)ccc12 [Birinapant],-23.2,
C[C@H](NC(=O)C(=O)Nc1ccccc1C(C)(C)C)C(=O)N[C@@H](CC(=O)O)C(=O)COc1c(F)c(F)cc(F)c1F [Emricasan] + CC[C@H](NC(=O)[C@H](C)NC)C(=O)N1C[C@@H](O)C[C@H]1Cc1c(-c2[nH]c3cc(F)ccc3c2C[C@@H]2C[C@H](O)CN2C(=O)[C@H](CC)NC(=O)[C@H](C)NC)[nH]c2cc(F)ccc12 [Birinapant],,-606
O=C(Nc1ccccc1Br)N[C@@H]1CCN(c2ccc(C(F)(F)F)cn2)C1 + CC[C@H](NC(=O)[C@H](C)NC)C(=O)N1C[C@@H](O)C[C@H]1Cc1c(-c2[nH]c3cc(F)ccc3c2C[C@@H]2C[C@H](O)CN2C(=O)[C@H](CC)NC(=O)[C@H](C)NC)[nH]c2cc(F)ccc12 [Birinapant],-16.5,
CCc1cnn2c(NCc3ccc[n+]([O-])c3)cc(N3CCCC[C@H]3CCO)nc12 + CC[C@H](NC(=O)[C@H](C)NC)C(=O)N1C[C@@H](O)C[C@H]1Cc1c(-c2[nH]c3cc(F)ccc3c2C[C@@H]2C[C@H](O)CN2C(=O)[C@H](CC)NC(=O)[C@H](C)NC)[nH]c2cc(F)ccc12 [Birinapant],5.95,-374
Nc1nc(Cl)nc2c1ncn2[C@H]1C[C@H](O)[C@@H](CO)O1 [Cladribine] + CC[C@H](NC(=O)[C@H](C)NC)C(=O)N1C[C@@H](O)C[C@H]1Cc1c(-c2[nH]c3cc(F)ccc3c2C[C@@H]2C[C@H](O)CN2C(=O)[C@H](CC)NC(=O)[C@H](C)NC)[nH]c2cc(F)ccc12 [Birinapant],-229,-1080
O=C(Nc1nnc(-c2ccco2)o1)c1cc(-c2ccccc2)nc2ccccc12 + CC[C@H](NC(=O)[C@H](C)NC)C(=O)N1C[C@@H](O)C[C@H]1Cc1c(-c2[nH]c3cc(F)ccc3c2C[C@@H]2C[C@H](O)CN2C(=O)[C@H](CC)NC(=O)[C@H](C)NC)[nH]c2cc(F)ccc12 [Birinapant],57.7,
Nc1nc2[nH]cc(CCc3ccc(C(=O)N[C@@H](CCC(=O)O)C(=O)O)cc3)c2c(=O)[nH]1 [Pemetrexed disodium] + CC[C@H](NC(=O)[C@H](C)NC)C(=O)N1C[C@@H](O)C[C@H]1Cc1c(-c2[nH]c3cc(F)ccc3c2C[C@@H]2C[C@H](O)CN2C(=O)[C@H](CC)NC(=O)[C@H](C)NC)[nH]c2cc(F)ccc12 [Birinapant],-173,
CCN(CC)CCOc1ccc(Nc2ncc3cc(-c4c(Cl)cccc4Cl)c(=O)n(C)c3n2)cc1 + CC[C@H](NC(=O)[C@H](C)NC)C(=O)N1C[C@@H](O)C[C@H]1Cc1c(-c2[nH]c3cc(F)ccc3c2C[C@@H]2C[C@H](O)CN2C(=O)[C@H](CC)NC(=O)[C@H](C)NC)[nH]c2cc(F)ccc12 [Birinapant],-224,-954
NC(=O)c1c(OCc2c(F)cc(Br)cc2F)nsc1NC(=O)NCCCCN1CCCC1 + CC[C@H](NC(=O)[C@H](C)NC)C(=O)N1C[C@@H](O)C[C@H]1Cc1c(-c2[nH]c3cc(F)ccc3c2C[C@@H]2C[C@H](O)CN2C(=O)[C@H](CC)NC(=O)[C@H](C)NC)[nH]c2cc(F)ccc12 [Birinapant],11,
Nc1nc(Cl)nc2c1ncn2[C@@H]1O[C@H](CO)[C@@H](O)[C@@H]1F [Clofarabine] + CC[C@H](NC(=O)[C@H](C)NC)C(=O)N1C[C@@H](O)C[C@H]1Cc1c(-c2[nH]c3cc(F)ccc3c2C[C@@H]2C[C@H](O)CN2C(=O)[C@H](CC)NC(=O)[C@H](C)NC)[nH]c2cc(F)ccc12 [Birinapant],-118,-898
COc1ccc2c(OCc3nnc4ccc(-c5ccccc5)nn34)ccnc2c1 + CC[C@H](NC(=O)[C@H](C)NC)C(=O)N1C[C@@H](O)C[C@H]1Cc1c(-c2[nH]c3cc(F)ccc3c2C[C@@H]2C[C@H](O)CN2C(=O)[C@H](CC)NC(=O)[C@H](C)NC)[nH]c2cc(F)ccc12 [Birinapant],-55.6,
Cc1cnc(Nc2ccc(OCCN3CCCC3)cc2)nc1Nc1cccc(S(=O)(=O)NC(C)(C)C)c1 + CC[C@H](NC(=O)[C@H](C)NC)C(=O)N1C[C@@H](O)C[C@H]1Cc1c(-c2[nH]c3cc(F)ccc3c2C[C@@H]2C[C@H](O)CN2C(=O)[C@H](CC)NC(=O)[C@H](C)NC)[nH]c2cc(F)ccc12 [Birinapant],70.3,
CCC(CC)CC1(C(=O)Nc2ccccc2SC(=O)C(C)C)CCCCC1 [Dalcetrapib] + CC[C@H](NC(=O)[C@H](C)NC)C(=O)N1C[C@@H](O)C[C@H]1Cc1c(-c2[nH]c3cc(F)ccc3c2C[C@@H]2C[C@H](O)CN2C(=O)[C@H](CC)NC(=O)[C@H](C)NC)[nH]c2cc(F)ccc12 [Birinapant],134,
C#Cc1cccc(Nc2ncnc3cc(OC)c(OCCCCCCC(=O)NO)cc23)c1 + CC[C@H](NC(=O)[C@H](C)NC)C(=O)N1C[C@@H](O)C[C@H]1Cc1c(-c2[nH]c3cc(F)ccc3c2C[C@@H]2C[C@H](O)CN2C(=O)[C@H](CC)NC(=O)[C@H](C)NC)[nH]c2cc(F)ccc12 [Birinapant],-55.2,
CC(C)(C)c1[nH]cnc1/C=c1\[nH]c(=O)/c(=C/c2ccccc2)[nH]c1=O [Plinabulin] + CC[C@H](NC(=O)[C@H](C)NC)C(=O)N1C[C@@H](O)C[C@H]1Cc1c(-c2[nH]c3cc(F)ccc3c2C[C@@H]2C[C@H](O)CN2C(=O)[C@H](CC)NC(=O)[C@H](C)NC)[nH]c2cc(F)ccc12 [Birinapant],-109,
Nc1ncn([C@H]2C[C@H](O)[C@@H](CO)O2)c(=O)n1 [Decitabine] + CC[C@H](NC(=O)[C@H](C)NC)C(=O)N1C[C@@H](O)C[C@H]1Cc1c(-c2[nH]c3cc(F)ccc3c2C[C@@H]2C[C@H](O)CN2C(=O)[C@H](CC)NC(=O)[C@H](C)NC)[nH]c2cc(F)ccc12 [Birinapant],-104,
CC1=C(CO)C(=O)O[C@@H]([C@@H](C)[C@H]2CC[C@H]3[C@@H]4C[C@H]5O[C@]56[C@@H](O)C=CC(=O)[C@]6(C)[C@H]4CC[C@]23C)C1 [Withaferin A] + CC[C@H](NC(=O)[C@H](C)NC)C(=O)N1C[C@@H](O)C[C@H]1Cc1c(-c2[nH]c3cc(F)ccc3c2C[C@@H]2C[C@H](O)CN2C(=O)[C@H](CC)NC(=O)[C@H](C)NC)[nH]c2cc(F)ccc12 [Birinapant],-42.3,
C[C@H]1[C@H](C)CC[C@]2(C(=O)O)CC[C@]3(C)C(=CC[C@@H]4[C@@]5(C)C[C@@H](O)[C@H](O)[C@@](C)(CO)[C@@H]5CC[C@]43C)[C@H]12 [Asiatic acid] + CC[C@H](NC(=O)[C@H](C)NC)C(=O)N1C[C@@H](O)C[C@H]1Cc1c(-c2[nH]c3cc(F)ccc3c2C[C@@H]2C[C@H](O)CN2C(=O)[C@H](CC)NC(=O)[C@H](C)NC)[nH]c2cc(F)ccc12 [Birinapant],84.9,
